Results reported in the supplement of paper PMC6658780.
Counter-ions that a name gives are not always drawn. ± gives the standard deviation of the averaged measurements.

test system: Escherichia coli ATCC BAA-2469; test: percent growth inhibition of drug alone vs DMSO control; higher = more growth inhibition; conditions: antibiotic (0.125x MIC): none (0.1% DMSO); 7 µM
Experimental: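 Prestwick drugs tested at 20 uM and 7 uM with an antibiotic at 0.125x MIC (16 mg/L when MIC >128 mg/L) against E. coli ATCC BAA-2469 (NDM-1) in CAMHB, 384-well plates, duplicate runs. Percent growth inhibition was computed from OD600 (24 h minus 0 h) relative to DMSO wells. Drug + DMSO-only wells are also given. […]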

Structure (SMILES) | percent growth inhibition of drug alone [%]
N=C(NCCCCCCNC(=N)NC(=N)Nc1ccc(Cl)cc1)NC(=N)Nc1ccc(Cl)cc1 [Chlorhexidine] | 103 ± 2.7
COc1cc(NS(=O)(=O)c2ccc(N)cc2)nc(OC)n1 [Sulfadimethoxine] | -0.418 ± 1.2
NS(=O)(=O)c1cc2c(cc1C(F)(F)F)NC(Cc1ccccc1)NS2(=O)=O (centres undefined) [Bendroflumethiazide] | -1.67 ± 1.1
Oc1c(I)cc(Cl)c2cccnc12 [Clioquinol] | 11.8 ± 2.5
O=C1NCCN1c1ncc([N+](=O)[O-])s1 [Niridazole] | 19.9 ± 7.6
CC1CS(=O)(=O)CCN1/N=C/c1ccc([N+](=O)[O-])o1 (centres undefined) [Nifurtimox] | 1.01 ± 1.2
Nc1nc(F)nc2c1ncn2[C@@H]1O[C@H](CO)[C@@H](O)[C@@H]1O [Fludarabine] | 23 ± 20
Cc1c(N(C)C)c(=O)n(-c2ccccc2)n1C [Amidopyrine] | 0.00227 ± 1.1
Nc1nc(O)c2ncn(CCC(CO)CO)c2n1 [Penciclovir] | 1.39 ± 3.5
Nc1c2ccccc2nc2ccccc12 [Aminacrine] | 1.8 ± 0.95
CCCCCCCCNC(C)C(O)c1ccc(SC(C)C)cc1 (centres undefined) [Suloctidil] | 7.25 ± 11
COc1cc(C(=O)NCc2ccc(OCCN(C)C)cc2)cc(OC)c1OC [Trimethobenzamide hydrochloride] | 2.6 ± 2.7
CC(=O)c1ccc2c(c1)N(CCCN1CCC(CCO)CC1)c1ccccc1S2 [Piperacetazine] | 0.548 ± 3.2
Oc1c(Cl)cc(Cl)c2cccnc12 [Chloroxine] | 13.1 ± 9.1
N[C@@H]1CCCCN(c2c(F)cc3c(=O)c(C(=O)O)cn(C4CC4)c3c2Cl)C1 [Besifloxacin hydrochloride] | 3.86 ± 3.6
NC(=O)N/N=C/c1ccc([N+](=O)[O-])o1 [Nitrofural] | 5.6 ± 7.3
Cc1cc(/C=C/c2ccc3cc(N(C)C)ccc3[n+]2C)c(C)n1-c1ccccc1 [Pyrvinium pamoate] | 11.8 ± 12
CCCCNc1c(C(=O)OCC)c(C)nc2c1cnn2CC [Tracazolate hydrochloride] | 3.29 ± 0.5
O=C(O)CN(CCN(CC(=O)O)CC(=O)O)CCN(CC(=O)O)CC(=O)O [Pentetic acid] | 0.0597 ± 2.1
OCCN1CCN(CCCN2c3ccccc3Sc3ccc(C(F)(F)F)cc32)CC1 [Fluphenazine dihydrochloride] | 1.91 ± 1.5

same assay, conditions: antibiotic (0.125x MIC): none (0.1% DMSO); 20 µM

Structure (SMILES) | percent growth inhibition of drug alone [%]
N=C(NCCCCCCNC(=N)NC(=N)Nc1ccc(Cl)cc1)NC(=N)Nc1ccc(Cl)cc1 [Chlorhexidine] | 106 ± 2.6
COc1cc(NS(=O)(=O)c2ccc(N)cc2)nc(OC)n1 [Sulfadimethoxine] | -0.552 ± 0.63
NS(=O)(=O)c1cc2c(cc1C(F)(F)F)NC(Cc1ccccc1)NS2(=O)=O (centres undefined) [Bendroflumethiazide] | -1.13 ± 2.1
CC1CS(=O)(=O)CCN1/N=C/c1ccc([N+](=O)[O-])o1 (centres undefined) [Nifurtimox] | 1.15 ± 4.3
Nc1nc(F)nc2c1ncn2[C@@H]1O[C@H](CO)[C@@H](O)[C@@H]1O [Fludarabine] | 59.1 ± 4.9
Cc1c(N(C)C)c(=O)n(-c2ccccc2)n1C [Amidopyrine] | -1.02 ± 2.5
Nc1nc(O)c2ncn(CCC(CO)CO)c2n1 [Penciclovir] | -1.4 ± 2.5
Nc1c2ccccc2nc2ccccc12 [Aminacrine] | 21 ± 13
CO[C@H]1/C=C/O[C@@]2(C)Oc3c(C)c(O)c4c(O)c(c(/C=N/N5CCN(C6CCCC6)CC5)c(O)c4c3C2=O)NC(=O)/C(C)=C\C=C\[C@H](C)[C@H](O)[C@@H](C)[C@@H](O)[C@@H](C)[C@H](OC(C)=O)[C@@H]1C [Rifapentine] | 112 ± 10
CCCCCCCCNC(C)C(O)c1ccc(SC(C)C)cc1 (centres undefined) [Suloctidil] | 10.4 ± 16
COc1cc(C(=O)NCc2ccc(OCCN(C)C)cc2)cc(OC)c1OC [Trimethobenzamide hydrochloride] | -0.217 ± 4.2
CC(=O)c1ccc2c(c1)N(CCCN1CCC(CCO)CC1)c1ccccc1S2 [Piperacetazine] | 0.302 ± 2.2
Oc1c(Cl)cc(Cl)c2cccnc12 [Chloroxine] | 102 ± 8
NC(=O)N/N=C/c1ccc([N+](=O)[O-])o1 [Nitrofural] | 32.1 ± 18
Cc1cc(/C=C/c2ccc3cc(N(C)C)ccc3[n+]2C)c(C)n1-c1ccccc1 [Pyrvinium pamoate] | 13.6 ± 3.2
CCCCNc1c(C(=O)OCC)c(C)nc2c1cnn2CC [Tracazolate hydrochloride] | -0.173 ± 5.2
CO[C@H]1/C=C/O[C@@]2(C)Oc3c(C)c(O)c4c(O)c(c5c(nc6cc(C)ccn65)c4c3C2=O)NC(=O)/C(C)=C\C=C\[C@H](C)[C@H](O)[C@@H](C)[C@@H](O)[C@@H](C)[C@H](OC(C)=O)[C@@H]1C [Rifaximin] | 102 ± 7.8
O=C(O)CN(CCN(CC(=O)O)CC(=O)O)CCN(CC(=O)O)CC(=O)O [Pentetic acid] | 0.251 ± 0.41
OCCN1CCN(CCCN2c3ccccc3Sc3ccc(C(F)(F)F)cc32)CC1 [Fluphenazine dihydrochloride] | 3.64 ± 1.5
